Data reported in the supplement of paper PMC12636033.
± gives the standard deviation of the averaged measurements. Over roughly 33,000 sequences, “E-score (rank enrichment, -0.5 to 0.5)” has its median near -0.0068; the highest 2% begin near 0.24. Shown is part of a subset that was picked to be rich in the highest values.

test system: muMax20 (Max(13-93) K31hArg/K57hArg, M65Nle); test: PBM 8-mer E-score (E-score (rank enrichment, -0.5 to 0.5)); higher = stronger preferential binding
Protocol: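 Protein binding microarray (universal PBM chip covering all 10-mers in fixed probe flanks) with chemically synthesized human Max(13-93) bHLH-LZ analogs (not full-length Max) bearing noncanonical residues (hArg, Tha, Aib, Nle at 65) and aromatic Cys staples. Read-out per 8-mer (and its reverse complement): E-score (rank-based enrichment, -0.5 to 0.5) and Z-score of median probe intensity.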

Sequence	PBM 8-mer E-score
TGCAAGCA	-0.0637 ± 0.018
AGTATTCG	0.0983 ± 0.088
CCATGTAA	0.0522 ± 0.048
CCGTGCAC	0.0347 ± 0.013
ATTCCCGC	-0.0964 ± 0.2
ACATGTAG	0.255 ± 0.05
AGACAATC	0.0672 ± 0.021
CACATATC	0.149 ± 0.067
AATGAATG	0.259 ± 0.058
ACTAATAA	0.222 ± 0.015
CGAAACAG	-0.176 ± 0.0078
ATCATGAT	0.289 ± 0.0047
ATTTCAAA	0.252 ± 0.0095
AACATATA	0.286 ± 0.079
AACGTGAC	0.155 ± 0.0051
CAGAGTTA	-0.06527 ± 0.00021
TAATGTAA	0.252 ± 0.024
CCTAAGAC	0.0353 ± 0.033
GTCTAGTA	0.252 ± 0.03
ATCGCAAT	0.0576 ± 0.054
CAGTGGGG	-0.0911 ± 0.22
CTCGTCCA	-0.0336 ± 0.048
GAAGAAAC	0.241 ± 0.024
ATGTAGAG	0.04 ± 0.13
ATTACTCC	0.182 ± 0.07
TCGTGGCA	0.164 ± 0.017

Sequence	PBM 8-mer E-score
CAGAACTC	-0.171 ± 0.057
AGTACTAT	-0.0269 ± 0.035
AATATACT	0.215 ± 0.043
CACTGCAC	-0.0231 ± 0.055
ACATGGTG	0.241 ± 0.053
ATATACGC	0.0468 ± 0.016
CTGTAAAG	-0.0854 ± 0.0043
GCGTGCAA	0.0854 ± 0.022
CAGTGCAC	-0.103 ± 0.061
TGAACAAA	0.00782 ± 0.029
AATACACA	0.308 ± 0.05
ATAAACTG	0.0137 ± 0.077
ATGTTACC	0.106 ± 0.016
CGATGTGA	-0.012 ± 0.0036
AAGTATAC	0.259 ± 0.043
CAATCACC	0.139 ± 0.013
CTTTGATC	-0.09609 ± 0.0009
CGCGTGAC	0.268 ± 0.12
ACGTGAAT	0.235 ± 0.083
ATTATAAG	0.115 ± 0.13
ACATATTG	0.11 ± 0.12
AGATGGTG	-0.0739 ± 0.067
GTACCACA	0.115 ± 0.043
ATTTGAAA	0.203 ± 0.025
TGTAATAA	0.189 ± 0.076
ATTGACCG	0.0179 ± 0.099

Sequence	PBM 8-mer E-score
AATCGGAT	-0.181 ± 0.015
ATACTTCA	0.0693 ± 0.032
GTGTTTGA	0.241 ± 0.042
AGGTACAA	0.128 ± 0.024
TCGATGAA	-0.0576 ± 0.025
CGCGGGGA	-0.0158 ± 0.054
AACATTGT	0.236 ± 0.013
TACGATAA	0.247 ± 0.0037
AGGCCGTC	-0.184 ± 0.049
CTGTATTA	0.129 ± 0.013
AGAAACAA	0.2614 ± 0.0014
CCATGGTA	0.143 ± 0.12
CTATCACA	0.169 ± 0.029
CCCTGCAC	-0.03728 ± 0.00027
ACCTATAT	0.265 ± 0.0044
AGTAACAA	0.117 ± 0.048
CATGTCTA	0.0944 ± 0.042
TACTGTGA	0.0496 ± 0.099
ATGACACG	0.238 ± 0.041
AATAGGTC	-0.0485 ± 0.14
CCACGGGG	-0.281 ± 0.017
CTCTCCCA	0.00928 ± 0.07
GACGTGTA	0.0986 ± 0.0068
CGCGTTAG	-0.0996 ± 0.017
AGTCGTGC	-0.11 ± 0.024
GAGATGTA	0.104 ± 0.017

Sequence	PBM 8-mer E-score
GTGACAAA	0.0325 ± 0.033
TAATATGA	0.221 ± 0.017
GAACGCCA	-0.206 ± 0.021
ACTGTATA	0.255 ± 0.011
CACGCGAA	0.0636 ± 0.033
ATCCTGTC	-0.0955 ± 0.045
GCTTATTA	0.1783 ± 0.0012
ACATACAA	0.137 ± 0.076
ACCACATA	0.0727 ± 0.0036
AAAAAAAG	0.178 ± 0.016
ATGTAACA	0.244 ± 0.057
AGCCAATC	-0.047 ± 0.088
CACGTTAG	0.0823 ± 0.07
TCAATAAA	0.114 ± 0.043
CATGCATA	0.19 ± 0.13
CATGTGCA	0.292 ± 0.063
CGAACAGA	-0.107 ± 0.056
ATATAAAC	0.324 ± 0.045
CTATGATA	-0.0149 ± 0.015
AGGCGCAA	-0.0721 ± 0.067
ACAGAGTC	-0.0304 ± 0.021
AAATGTAG	0.0928 ± 0.084
AGAATATG	0.227 ± 0.029
GTCTATAA	0.181 ± 0.04
TAGAAGAA	-0.0576 ± 0.025
AGCATTAG	0.142 ± 0.042
